Compound activity (PubChem)
The list is not random: actives were taken first. Their share in the collection is about 4.1%.
697 NFkB inh – lowers PMA/ionomycin-induced NF-kB signal in 697 B cells; 697 B-cell NF-kB luciferase reporter, 16 h; inhibition, % at 4 µM; 330,000 compounds, 0.33% hits; AID 435022; in the data active = inhibition above about 35%
KLF5 inhibitor – kruppel-like factor 5 inhibition; inhibition, % at 5 µM; 290,000 compounds, 0.23% hits; DLD-1 KLF5 promoter-luciferase reporter, luminescence;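 active = inhibition above a per-plate limit of that plate's mean compound inhibition plus 3 SD, cut at about 60% in these data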;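 note: higher means less KLF5 promoter-driven luciferase light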
Jurkat NFkB inh – lowers PMA/ionomycin-induced NF-kB signal in Jurkat cells | PMA/ionomycin-induced NF-kB luciferase reporter, luminescence | inhibition, % at 4 µM | 330,000 compounds, 0.53% hits; in the data active = inhibition above about 50%
Gli-Sufu block – blocks Gli-Sufu signaling in a luciferase reporter; inhibition, % at 5 µM; Sufu-KO-LIGHT fibroblasts, Gli luciferase reporter luminescence; AID 588413; 340,000 compounds, 0.74% hits;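 active = inhibition above about 55%, limit read from the data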
Mdm2 MdmX PPI – disrupts the human Mdm2-MdmX interaction | inhibition, % at 8 µM | 330,000 compounds, 3% hits | SaOS-2 split-luciferase Mdm2/MdmX complementation, luminescence;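 active = inhibition of at least 50% at 8 µM in the primary screen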
aSyn 5UTR inh – 5' untranslated region of α-synuclein, MLPCN primary screen | 300,000 compounds, 0.82% hits | AID 1813 | inhibition, % (tested at 7.5 µM) | alpha-synuclein 5'UTR reporter, inhibitor activity; in the data active = inhibition above about 60%;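 note: H4 neuroglioblastoma cells stably carrying SNCA 5'UTR luciferase fusion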
Mdm2-MdmX conf – human Mdm2/MdmX binding inhibition, confirmed | shares compounds with Mdm2 MdmX PPI | luminescent assay | inhibition, % at 8 µM | 10,000 compounds, 55% hits | AID 489028; in the data active = inhibition above about 40%
Full FLuc ctr – inhibits full-length luciferase, flagging false Mdm2/MdmX hits; shares compounds with Mdm2 MdmX PPI; SaOS-2 full-length luciferase counterscreen, luminescence; inhibition, % at 8 µM; 6,200 compounds, 77% hits; AID 504607;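 active = mean inhibition at 8 µM reaching about 37%, which flags the compound as non-specific, limit read from the data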;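 note: p53-null SaOS-2 cells with luciferase driven by a doxycycline-inducible promoter; compound on cells about two nights before reading with doxycycline added after day one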
Each line names hits and unclear results; the compound was inactive in the other large screens (follow-up assays come after a bar, where shown).

O=C(CCC(=O)Nc1ccc(Br)cc1)N/N=C/c1ccccc1O	Mdm2 MdmX PPI 67.3 | Mdm2-MdmX conf 67.5 | Full FLuc ctr 48.3
CC[C@@]1(C(=O)OC)N[C@H](CN(C)S(=O)(=O)c2ccc(-c3ccccc3)cc2)[C@@H]2C(=O)N(Cc3ccccc3)C(=O)[C@@H]21	Mdm2 MdmX PPI 91 (no result: KLF5 inhibitor, aSyn 5UTR inh) | Mdm2-MdmX conf 87 | Full FLuc ctr 46
Cc1[nH]n(-c2ccccc2)c(=O)c1N=Nc1ccc(C(N)=O)cc1	none
CN(C)C(=O)CCc1ccc2c3c([nH]c2c1)[C@]1(C)[C@@H](C(=O)N2CCOCC2)C[C@H](CC(=O)NCC24CC5CC(CC(C5)C2)C4)C(=O)N1CC3	none (no result: KLF5 inhibitor, Jurkat NFkB inh, aSyn 5UTR inh)
CCCCC(=O)NC(c1ccccc1Cl)c1c(O)ccc2ccccc12 (stereo not given)	none
O=[N+]([O-])c1ccc(NN=Cc2ccccc2O)nc1	none (no result: 697 NFkB inh, KLF5 inhibitor, Jurkat NFkB inh, Mdm2 MdmX PPI, aSyn 5UTR inh)
O=C(NCc1ccc(F)cc1)c1ccccc1OCc1ccccc1	none
O=C(Nc1ccc(Cl)cn1)c1ccccc1[N+](=O)[O-]	none
O=C(/C=C/C=C/c1ccccc1)CC1(O)C(=O)N(CCc2ccccc2)c2ccccc21 (stereo not given)	Mdm2 MdmX PPI 52.6 | Mdm2-MdmX conf inactive
CCCC[C@@H](CNC)NC[C@H](Cc1ccc(O)cc1)NCCc1ccc(OCC)cc1	Mdm2 MdmX PPI 98 | Mdm2-MdmX conf 52 | Full FLuc ctr 74
CN(C(=O)CSc1cc(C(=O)c2nccn2C)c2ccccc2n1)c1ccccc1	Mdm2 MdmX PPI 53 | Mdm2-MdmX conf 63 | Full FLuc ctr 81
C/C(=N/NC(=O)CNC(=O)c1cccnc1)c1ccc(Cl)c(Cl)c1	none
CNC(=O)c1[nH]nc2c1CCc1ccccc1-2	none
CCN1CCN(C(=O)C2COc3ccccc3O2)CC1 (stereo not given)	none
Cc1ccc(NC(=O)c2ccccc2OCc2ccc([N+](=O)[O-])cc2)nc1	Mdm2 MdmX PPI 76 | Mdm2-MdmX conf 60 | Full FLuc ctr 92
Cc1cc(C)nc(NC(=O)/C=C/c2ccccc2Cl)n1	none
CCN(C[C@H]1N[C@@](Cc2ccccc2)(C(=O)OC)[C@H]2C(=O)N(Cc3ccccc3)C(=O)[C@@H]12)C(=O)Nc1ccc(C(F)(F)F)cc1	Mdm2 MdmX PPI 85.2 (no result: KLF5 inhibitor, aSyn 5UTR inh) | Mdm2-MdmX conf 40.0 | Full FLuc ctr 58.0
CCCN1C(=O)C(=O)c2cc(C)ccc21	Mdm2 MdmX PPI 60 (no result: KLF5 inhibitor, aSyn 5UTR inh) | Mdm2-MdmX conf inactive
CCCOc1ccc(-c2nnc(-c3cccs3)o2)cc1	none
CC(NC(=O)C1CCN(S(=O)(=O)c2cc([N+](=O)[O-])ccc2Cl)CC1)c1ccccc1 (stereo not given)	none
CCC(C)Sc1cccc(-c2nc3cnccn3c2NC2CCCCC2)c1 (stereo not given)	none (no result: KLF5 inhibitor, aSyn 5UTR inh)
Cc1nnc(NC(=O)c2oc3ccccc3c2C)s1	none
CNc1ccccc1C(=O)OC(C)C(=O)Nc1ccc(Cl)cn1 (stereo not given)	Mdm2 MdmX PPI 91 | Mdm2-MdmX conf 83 | Full FLuc ctr 113
CCOc1cc(-c2c(C#N)c(N)nc3c2CCCC3)ccc1O	none
O=C(CCCN1C(=O)/C(=C\c2ccccc2)SC1=S)Nc1ccc(O)cc1	Mdm2 MdmX PPI 99 | Mdm2-MdmX conf 100 | Full FLuc ctr inactive
FC(F)(F)c1cc(CCN2CCNC[C@@H]2Cc2ccccc2)cc(C(F)(F)F)c1	Mdm2 MdmX PPI 51 (no result: KLF5 inhibitor) | Mdm2-MdmX conf inactive
COC(CNC(=O)CCc1c(C)nc2c(c(C)nn2-c2ccc(C)cc2)c1C)OC	none
Cc1ccc2c(c1)C(=O)C(=O)N2c1ccc(Cl)cc1	none (no result: KLF5 inhibitor, aSyn 5UTR inh)
COc1ccc(N2CCN(S(=O)(=O)c3cc(-c4cc(C)no4)ccc3C(C)C)CC2)cc1	Mdm2 MdmX PPI 51 | Mdm2-MdmX conf inactive
Cc1ccccc1NC1=C/C(=N\S(=O)(=O)c2ccc(C(=O)O)cc2)c2ccccc2C1=O	Mdm2 MdmX PPI 85 | Mdm2-MdmX conf inactive
COc1ccc(Cl)cc1NC(=S)NC1CCCC1	none
CCc1nc2sc3c(c2c(=O)o1)CCCC3	none
CC(C)[n+]1ccn(C2=C([O-])c3ccccc3C(=O)/C2=N\S(=O)(=O)c2ccccc2)c1	none
O=c1cc(Nc2ccc3c(c2)OCCO3)[nH]c(=O)n1C1CCCCC1	Mdm2 MdmX PPI 54.8 | Mdm2-MdmX conf 52.9 | Full FLuc ctr 57.8
COc1cc(C(=O)Nc2ccc(Cl)c([N+](=O)[O-])c2)cc(OC)c1OC	Mdm2 MdmX PPI 57 | Mdm2-MdmX conf inactive
O=C(/C=C/c1ccc(Cl)cc1)NCc1cccs1	none
Cc1ccc(-c2nnc3c(C(F)(F)F)nc4ccccc4n23)cc1	Mdm2 MdmX PPI 54, aSyn 5UTR inh 71 | Mdm2-MdmX conf inactive
CC[C@@H](C)[C@H](CN[C@H](CNC)C(C)C)NC[C@@H](C)c1ccc(CC(C)C)cc1	Mdm2 MdmX PPI 98 | Mdm2-MdmX conf 100 | Full FLuc ctr 52
Cc1[nH]c(=O)c(C(=O)/C=C/c2ccccc2F)c2c1CCCC2	Mdm2 MdmX PPI 80 | Mdm2-MdmX conf 99 | Full FLuc ctr 53
O=C(CCCn1c(=O)[nH]c2ccc(Br)cc2c1=O)NCc1ccc(Cl)cc1	none
COc1ccc(CCCC(=O)NCc2ccccc2)cc1C	Mdm2 MdmX PPI 53 | Mdm2-MdmX conf 48 | Full FLuc ctr 71
CCC(C)NC(=O)c1c(N)n(/N=C/c2cccnc2)c2nc3ccccc3nc12 (stereo not given)	Mdm2 MdmX PPI 64.8 | Mdm2-MdmX conf 59.5 | Full FLuc ctr 60.6
CCN1CCN(Cc2ccc(NC(=O)c3cc(NC(=O)C(=O)c4c[nH]c5ccccc45)cc(OC)c3)cc2C(F)(F)F)CC1	Mdm2 MdmX PPI 98.9, aSyn 5UTR inh 116.7 (no result: KLF5 inhibitor) | Mdm2-MdmX conf inactive
Cc1nc(C(=O)NCc2ccccc2)sc1C1(C)CC(c2cccc([N+](=O)[O-])c2)=NO1 (stereo not given)	Mdm2 MdmX PPI 63.9 (no result: KLF5 inhibitor) | Mdm2-MdmX conf inactive
COc1ccc(-c2nn(-c3ccccc3)cc2/C=N/N2C(=O)CSC2=S)cc1	Mdm2 MdmX PPI 96.8 | Mdm2-MdmX conf inactive
COc1ccccc1NS(=O)(=O)c1cccc(NC(=O)Nc2cccc(Cl)c2)c1	Mdm2 MdmX PPI 55 | Mdm2-MdmX conf 49 | Full FLuc ctr 46
O=C(Nc1cccnc1)c1cn(-c2ccccc2)nc1-c1cccs1	none
Cc1ccccc1Nc1c(-c2ccccn2)nc2ccccn12	Mdm2 MdmX PPI 65, aSyn 5UTR inh 64 | Mdm2-MdmX conf 46 | Full FLuc ctr 52
CCOC(=O)C1=C(c2ccccc2)NC(N)=NC1c1ccc(OCc2ccc(C(=O)OC)cc2)cc1 (stereo not given)	Mdm2 MdmX PPI 100 | Mdm2-MdmX conf inactive | Full FLuc ctr 72
CC1=NN(c2nc(-c3ccc(C)cc3)cs2)C(=O)C1N=Nc1cccc(O)c1 (stereo not given)	none
N#CC1(NC(=O)CN2C(=O)NC3(CCCCCC3)C2=O)CCCCC1	none (no result: KLF5 inhibitor, aSyn 5UTR inh)
C[C@H](NC(=O)c1[nH]cnc1C(=O)Nc1ccc(Cl)cc1)c1ccccc1	Mdm2 MdmX PPI 61 (no result: KLF5 inhibitor, aSyn 5UTR inh) | Mdm2-MdmX conf inactive | Full FLuc ctr 68
Oc1c(Br)cc(/C=N/n2c(-c3ccccc3)n[nH]c2=S)c(O)c1Br	none (no result: 697 NFkB inh, Jurkat NFkB inh, Mdm2 MdmX PPI)
